# Compound activity as filed in PubChem BioAssay.
# Most compounds without a hit are left out; they make up all but 2.2% or so of the library.
# MITF TRPM1 inh = inhibitors of MITF-driven TRPM1 promoter in melanoma cells; SK-MEL-5 TRPM1 promoter luciferase, 24 h; 0.83% of 330,000 active; inhibition, % at 12.5 µM; AID 488899;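 active = mean inhibition across replicates of 60% or more, whatever share of single replicates reaches that level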
# LMP1 NFkB inh = reduces LMP1-driven NF-kappaB luciferase signal; LMP1-induced NF-kappaB luciferase reporter cells, luminescence; inhibition, % at 12.5 µM; 0.69% of 350,000 active; in the data active = inhibition above about 41%
# PGC1a acetyl inh = PGC1a acetylation modulation, inhibitor mode. U2OS PGC1a acetylation, AlphaScreen anti-acetyl-lysine; with virally co-expressed GCN5 acetyltransferase. inhibition, % at 15.6 µM. 0.17% of 350,000 active. AID 651687;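 active = every replicate shows inhibition of at least 40%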
# PAX8 inh HTS = inhibitors of PAX8 transcriptional activity in RMG-I cells | RMG-I TPO-luciferase reporter, SteadyGlo, 24 h | inhibition, % at 12.6 µM | 1.2% of 360,000 active;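 active = mean replicate inhibition at least 60% with every replicate also reaching 60%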;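 note: luciferase light reporting Pax8 driven TPO promoter activity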
# EWS-Fli inh = blocks EWS/Fli oncoprotein-driven transcription | A673 NR0B1-luciferase reporter, viability-normalised | AID 651661 | 0.67% of 350,000 active | inhibition, % at 12.6 µM;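 active = mean inhibition of at least 50% after viability correction, with every replicate also passing that limit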;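 note: firefly luciferase signal divided by Alamar Blue viability fluorescence both relative to DMSO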
# LGR2 antag = blocks bursicon-induced cAMP signaling via Drosophila LGR2; 0.35% of 380,000 active; inhibition, % at 9.99 µM; HEK293 LGR2, CRE-luciferase, bursicon-stimulated, 4 h; AID 720647;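 active = drop in luminescence signal, shown as inhibition above about 50% in the replicate tests, limit read from the data, passing the limit was not always enough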;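 note: agonist challenge used bursicon conditioned medium at about half maximal strength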
# Numbers stand for hits; i = inactive; ? = inconclusive; nt = not tested or not shown.
SMILES,MITF TRPM1 inh,LMP1 NFkB inh,PGC1a acetyl inh,PAX8 inh HTS,EWS-Fli inh,LGR2 antag
CCC1N=C(SC)NC(C)=C1C(=O)c1ccccc1 (centres undefined),i,i,nt,i,i,i
CCOc1ccc2nc(NC(=O)CSc3nc4c(c(=O)n(C)c(=O)n4C)n3C(C)C)sc2c1,i,i,i,nt,nt,i
CC(C)NC(=O)NCC[C@@H]1CC[C@H](NC(=O)CCN2CCCCC2)[C@H](CO)O1,nt,nt,i,nt,nt,i
Nc1ccc2ccc(NS(=O)(=O)N3CCCCC3)cc2c1,nt,nt,nt,i,55.9,i
C[C@H]1CN([C@@H](C)CO)C(=O)c2cc(NC(=O)Nc3cccc4ccccc34)ccc2O[C@@H]1CN(C)Cc1ccc(C(=O)Nc2ccccc2N)cc1,nt,nt,i,nt,i,i
CCCC(=O)N1CCN(c2ccc(NC(=O)c3ccc([N+](=O)[O-])o3)cc2)CC1,89.5,i,nt,90.4,58.0,i
Cc1c(/C(O)=C2/C(=O)C(=O)N(CCN3CCOCC3)C2c2ccccn2)cnn1-c1ccccc1 (centres undefined),i,55,i,i,i,80
O=C(Cc1ccccn1)NCC[C@H]1CC[C@H](NC(=O)Nc2ccc(C(F)(F)F)cc2)[C@H](CO)O1,nt,nt,48,69,i,i
COc1ccc(/C=N/NC(=O)C(=O)N2CCCCCC2)cc1,i,i,nt,i,i,i
C[C@@H]1CN([C@H](C)CO)C(=O)c2cc(-c3ccncc3)cnc2O[C@@H]1CN(C)C(=O)c1ccc(F)cc1,nt,nt,i,nt,i,i
CN(C)CCCNC(=O)[C@@H]1[C@@H](CO)[C@@H]2Cn3c(ccc(-c4ccc(F)cc4)c3=O)[C@H]1N2C,nt,nt,i,i,i,i
Oc1ccc(CN2CCC(Cc3ccccc3)CC2)c2cccnc12,nt,nt,nt,76,i,i
COc1ccc(NC(=O)N(C)C[C@@H]2OCCCC[C@H](C)Oc3ccc(NS(C)(=O)=O)cc3C(=O)N([C@@H](C)CO)C[C@H]2C)cc1,nt,nt,i,i,i,i
COc1ccc(C(=O)Nc2nnc(SCC(=O)NC3CC3)s2)cc1,i,44.6,i,i,i,?
COc1ccccc1C(=O)Nc1nc2ccc(S(C)(=O)=O)cc2s1,i,i,i,nt,nt,nt
C=CC(=O)Nc1cccc(Nc2nc(N[C@H]3CC[C@H](N(C)C)CC3)nc3c2ncn3C(C)C)c1,90.0,91.5,nt,nt,nt,nt
O=C(Nc1ccc(N2CCN(C(=O)c3ccccc3)CC2)cc1)c1ccc2c(c1)OCCO2,i,i,nt,i,i,i
CNC[C@@H]1Oc2ccc(N(C)C)cc2C(=O)N([C@@H](C)CO)C[C@H]1C,nt,nt,i,nt,nt,i
O=C(c1cc2ccccc2o1)N1CCN(S(=O)(=O)/C=C/c2ccccc2)CC1,i,i,i,i,i,i
Cc1ccc(S(=O)(=O)N(C)C[C@H]2Oc3c(cccc3N(C)C)C(=O)N([C@H](C)CO)C[C@@H]2C)cc1,nt,nt,i,i,i,i
Cc1cccc(C(=O)N[C@H](C(=O)Nc2ncc(C)s2)C(C)C)c1,i,i,nt,70,i,i
COc1ccc(C)cc1S(=O)(=O)Nc1cccc(-c2cn3cccnc3n2)c1,i,i,i,i,nt,i
O=C1C(F)=CC(COC(c2ccccc2)(c2ccccc2)c2ccccc2)OC1n1cc(F)c(=O)[nH]c1=O (centres undefined),114.3,i,i,i,69.4,26.6
Cc1ccccc1/C=N/NC(=O)Cn1nnc(N)n1,i,i,i,65,i,i
O=C(CSc1nnc(Cc2cccs2)n1C1CCCCC1)N1CCN(C(=O)c2ccco2)CC1,i,i,i,74,nt,nt
COc1ccc(C(=O)c2c(C(F)(F)F)oc3c2C(=O)c2ccccc2C3=O)cc1,104.9,84.9,i,nt,nt,nt
Cc1ccc(S(=O)(=O)N/N=C\c2ccc([N+](=O)[O-])o2)cc1C,i,i,nt,i,nt,i
CCNc1ccc(Br)cc(C(=O)/C=C/c2ccccc2Cl)c1=O,i,83,i,nt,nt,nt
